The whole screen tested about 320,000 compounds, of which about 3,300 (1%) were called active.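 The calls were made as follows: active = every valid replicate shows activation above 250% relative to neutral control wells; inactive = the rest, any valid replicate at or below 250%.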 Only a selection was taken, and actives are over-represented in it overall.

This test is described as follows: restored growth of temperature-sensitive Mot1-301 yeast – S. cerevisiae, ATP luminescence, 38.5C, SUMOylation pathway inhibitor project, primary screen (AID 2716).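 Also: OY570 slx delta 5 strain wells were the positive control but not used for scaling.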 To be noted: S. cerevisiae Mot1-301 growth rescue, at 18.8 µM, hits give high values, percent above DMSO median, 100 means doubled.
For `CC(=O)c1ccc(NC(=O)c2ccc(-n3cncn3)c([N+](=O)[O-])c2)cc1`, the growth rescue is 62.2% (inactive). Regarding `CC(C)[C@@H]1NC(=O)c2cc([N+](=O)[O-])cc(I)c2NCCC[C@@H](C(=O)NC(CC(=O)O)C(N)=O)NC(=O)[C@H](CO)NC1=O` (some centres not stated), the growth rescue is -3.93% (inactive). In the case of `Cc1ccc(NC(=O)[C@H](Cc2ccccc2)NC(=O)C2CCNCC2)cc1` it was 2.72% (inactive); in that of `O=Cc1ccc(Oc2cccc(C(F)(F)F)c2)nc1`, 554% (active). With `Cc1ccc(NC(=O)CSc2nnc(CNC(=O)c3ccccc3F)o2)cc1` the figure was 3.58% (inactive); with `CCOC(=O)C1=C(C)NC(C)=C(C(=O)OCC)C1C1=COCCO1`, -16.1% (inactive); with `O=C(OCCN1C(=O)c2ccccc2C1=O)[C@@H]1CC(O)CN1S(=O)(=O)c1ccccc1[N+](=O)[O-]` (some centres not stated), -16.3% (inactive). In the case of `N#Cc1c(-c2ccccc2)nc(SCc2ccc([N+](=O)[O-])cc2)[nH]c1=O` it was 10.6% (inactive).

With `Cc1cc(C)cc(Oc2nc3c(C)cccn3c(=O)c2/C=C(\C#N)C(=O)NC2CCS(=O)(=O)C2)c1` (configuration not stated), the growth rescue is -14% (inactive). Take `CCOC(=O)CCc1c(C)c(C#N)c2[nH]c3ccccc3n2c1=O`: the growth rescue was -0.685% (inactive). Turning to `Cc1cccn2c(=O)c3cc(C(=O)NCCN4CCOCC4)c(=N)n(Cc4cccnc4)c3nc12`, the growth rescue was -5.56% (inactive).

In the case of `CC1(C)Cc2c(sc(NC(=O)C(=O)NCC3CCCO3)c2C(=O)O)CO1` (configuration not stated), the growth rescue is -46.3% (inactive). With `COC(=O)Cn1c(O)c(N=NC(=O)OC)c2ccccc21` the figure was -22.3% (inactive); with `Cc1cc(C)n(CCC(=O)N2CCN(S(=O)(=O)c3ccc(C)c(C)c3)CC2)n1`, 315% (active); with `COc1cccc(CNC(=O)CCCC(=O)Nc2cccc([N+](=O)[O-])c2)c1`, -7.72% (inactive). In the case of `COc1cccc(CC(=O)N2CCCC(CCC(=O)N3CCN(c4ccccn4)CC3)C2)c1` (configuration not stated) it was 15% (inactive); in that of `COc1ccc(Cl)cc1NC(=O)Cn1nc(-c2ccc(C)cc2)n(C)c1=S`, 283% (inactive); in that of `COc1cccc(NC(=O)COc2cccnc2[N+](=O)[O-])c1`, 8.97% (inactive). In the case of `Cc1cccc(N(C(=O)c2ccc(CN3CCOCC3)o2)C(C(=O)NC2CCCCC2)c2ccc(F)cc2)c1` (configuration not stated) it was 647% (active). As for `COc1ccc(C)cc1NC(=O)C(Sc1ccccc1)c1ccccc1` (configuration not stated), the growth rescue is -9.29% (inactive). For the compound `O=C(O)c1c(NC(=O)N2CCCC2)sc2c1CCCC2`, the growth rescue is 2.52% (inactive). Turning to `Cc1ccc(C)c(S(=O)(=O)N2CCN(c3ncnc4sccc34)CC2)c1`, the growth rescue was -2.33% (inactive). With `C/C(CC(O)(/C=N/O)c1ccccc1)=N\O` (configuration not stated), the growth rescue was 0.714% (inactive). In the case of `O=S(=O)(NCCc1ccc(F)cc1)c1cccc2cccnc12` it was -5.12% (inactive); in that of `COCCNC(=O)C(c1ccc(O)cc1)N(C(=O)CCC(=O)Nc1nccs1)c1ccc(C)cc1` (configuration not stated), -11.3% (inactive); in that of `CCCCNC(=O)c1ccccc1NC(=O)c1ccccc1N(C)S(C)(=O)=O`, -4.15% (inactive). As for `CCN1CCCC1CNC(=O)c1cc2c(=O)n(C)c3ccccc3c2n1C` (configuration not stated), the growth rescue is -15.2% (inactive).

As for `COc1ccc(S(=O)(=O)N2CCOC2CNC(=O)C(=O)NCc2ccncc2)cc1OC` (configuration not stated), the growth rescue was -3.43% (inactive). Regarding `COc1ccc(Cl)cc1NC(=O)CNc1ccccc1F`, the growth rescue is 0.922% (inactive).

As for `Cc1ccccc1OCCC(=O)Nc1c(C)n(C)n(-c2ccccc2)c1=O`, the growth rescue was -23.7% (inactive). Regarding `COc1ccccc1NC(=O)COc1ccc(C(=O)OCC(=O)N(C(C)C)C(C)C)cc1OC`, the growth rescue is 38.2% (inactive). In the case of `CC1(C)S[C@@H]2[C@H](NC(=O)COc3ccccc3)C(=O)N2C1C(=O)OCc1ccccc1` (some centres not stated) it was 343% (active).

With `Cc1cccc(N(CC(=O)Nc2ccc(-c3nc4ccc(C)cc4s3)cc2)S(C)(=O)=O)c1`, the growth rescue was -4.14% (inactive). With `CC(Oc1ccccc1[N+](=O)[O-])C(=O)N/N=C/c1ccoc1` (configuration not stated) the figure was 547% (active); with `CN1CCN(C(=O)c2ccc(-c3ccc(Br)cc3)o2)CC1`, 14% (inactive); with `Cc1ccc(Cn2c(SCC(=O)N/N=C/c3ccccc3OCC(=O)O)nc3ccccc32)cc1`, 29.2% (inactive). With `O=C(O)C1C2C=CC(C2)C1C(=O)NCc1ccccc1` (configuration not stated) the figure was -11% (inactive); with `CC(C)n1c(NCc2c[nH]c3ccccc23)nc2ccccc21`, 5.8% (inactive). With `Cc1cc(Nc2ccc(C(=O)N3CCCCC3)cc2)c2cccc(C)c2n1` the figure was 397% (inactive); with `O=C(O)c1cnn2c(C(F)(F)F)cc(-c3ccccc3)nc12`, 310% (active).

Consider `Cc1cn(C2C=CC(CO)O2)c(=O)[nH]c1=O` (configuration not stated), for which the growth rescue is -3.98% (inactive). For the compound `COc1ccc(S(=O)(=O)n2cnc3ccccc32)c(C)c1`, the growth rescue was -3.94% (inactive). Turning to `[O-][n+]1ccc(OCc2ccccc2)cc1`, the growth rescue was -10% (inactive).

With `COc1ccc(-c2c(C#Cc3ccsc3)c3cc(-c4ccc(CN5CCOCC5)cc4)ccc3n2C)cc1`, the growth rescue is -20.4% (inactive). With `O=C(OC1CCOC1=O)c1cccc(S(=O)(=O)Nc2ccc(F)cc2)c1` (configuration not stated) the figure was 535% (active); with `O=C(NCCN1CCOCC1)/C(=C/c1ccc(F)cc1)NC(=O)c1ccccc1`, 93.9% (inactive); with `Cc1ccc(S(=O)(=O)N(C)C)cc1NC(=O)COC(=O)/C=C/c1cccs1`, -3.27% (inactive). Regarding `O=C(Cn1ccc2cc(S(=O)(=O)N3CCCC3)ccc21)NCc1ccccc1`, the growth rescue was -15.1% (inactive). With `Cc1ccc(OCC(=O)Oc2ccccc2[N+](=O)[O-])cc1` the figure was 330% (active); with `Nc1cc(N)nc(SCc2cccc(F)c2)n1`, 35.9% (inactive). In the case of `CNS(=O)(=O)c1cnccc1N1CCN(c2cccc(C)c2)CC1` it was -3.12% (inactive). `Cc1ccc(SCC(=O)NC(=O)NCc2ccco2)c(C)c1`: the growth rescue is -8.85% (inactive). With `CCc1cc(-c2nnc(SCC(=O)NC3CC3)n2C)cs1` the figure was -5.06% (inactive). With `COc1ccc(N2CCN(C3CC(=O)N(c4ccc5c(c4)OCCO5)C3=O)CC2)cc1` (configuration not stated) the figure was 21.5% (inactive); with `COc1ccccc1N1CCN(C(=O)C(=O)N/N=C/c2ccccc2F)CC1`, 490% (active).

For the compound `COc1cc(CO)ccc1OCC(=O)Nc1cccc2ccccc12`, the growth rescue is 314% (active).

Consider `COc1ccc(CCNC(=O)COC(=O)C2CC2C)cc1` (configuration not stated), for which the growth rescue was 4.29% (inactive).

Values taken from PubChem BioAssay AID2716 (Broad Institute, 2010).
